{"source": "the supplement of paper PMC7156485", "note": "Counter-ions that a name gives are not always drawn.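 Wherever H1.0 immunofluorescence intensity relative to DMSO is given: TDF is a line of transformed human dermal fibroblasts of mesenchymal origin.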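 Wherever cell number relative to DMSO is given: TDF denotes transformed human dermal fibroblasts of mesenchymal origin.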", "data": [{"test_system": "TDF", "assay": "cell number relative to DMSO (% of DMSO); higher = more cells (less growth inhibition / toxicity)", "conditions": "concentration: 10 µM; 24 h", "summary_of_the_method": "(§1)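 Cell number or H1.0 nuclear intensity appears as percent of the plate control, based on the median of replicates. Measurements came from HCC1569 and TDF cells exposed in triplicate to compounds at 10 µM for 24 h at 37 °C, then imaged in six fields per well at ×10. Positional effects were smoothed out of HCC1569 values.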", "values": [{"smiles": "NC(=O)c1ccc(-c2nc(-c3ccc4c(c3)OCO4)c(-c3ccccn3)[nH]2)cc1", "cell number": 106}, {"smiles": "O=c1ccc2ccc(O)c(O)c2o1", "note": "[7,8-dihydroxy-2H-chromen-2-one]", "cell number": 79.9}, {"smiles": "CCN1CCN(c2cc3c(cc2F)c(=O)c(C(=O)O)cn3C2CC2)CC1", "note": "[Enrofloxacin]", "cell number": 106}, {"smiles": "CC(C)=CCC(OC(=O)C=C(C)C)C1=CC(=O)c2c(O)ccc(O)c2C1=O", "note": "(stereo not drawn) [Shikonin beta,beta-dimethylacrylate]", "cell number": 83.5}, {"smiles": "CCN(Cc1ccccc1)C(=O)Cn1c(=O)n(C)c2cnc(-c3ccccc3)nc21", "cell number": 17.6}, {"smiles": "CN(CCOc1ccc(NS(C)(=O)=O)cc1)CCc1ccc(NS(C)(=O)=O)cc1", "note": "[Dofetilide]", "cell number": 121}, {"smiles": "Cc1ccc(CN2C(=O)S/C(=C\\c3ccc(Cl)cc3)C2=O)cc1", "cell number": 117}, {"smiles": "O=C1NC(c2cccc([N+](=O)[O-])c2)=CCN1c1ccccc1O", "cell number": 104}, {"smiles": "Cc1cccc(Nc2ccccc2C(=O)O)c1C", "note": "[Mefenamic acid]", "cell number": 107}]}, {"test_system": "TDF", "assay": "H1.0 immunofluorescence intensity relative to DMSO (% of DMSO); higher = stronger H1.0 induction, active = 120 or more", "conditions": "concentration: 10 µM; 24 h", "summary_of_the_method": "as §1", "values": [{"smiles": "CCCCCCCCCCCCCCC(F)C(=O)O", "note": "(stereo not drawn) [2-Fluoropalmitic acid]", "H1.0 immunofluorescence intensity": "99.7 (inactive)"}, {"smiles": "CC(C)(C)NCC(O)c1cc(O)cc(O)c1.CC(C)(C)NCC(O)c1cc(O)cc(O)c1.O=S(=O)(O)O", "note": "(stereo not drawn) [Terbutaline hemisulfate]", "H1.0 immunofluorescence intensity": "92.8 (inactive)"}, {"smiles": "COc1cc(-c2oc3cc(O)ccc3c(=O)c2O)ccc1O", "note": "[Geraldol]", "H1.0 immunofluorescence intensity": "95.2 (inactive)"}, {"smiles": "COc1cc2nc(N3CCN(C(=O)c4ccco4)CC3)nc(N)c2cc1OC.Cl", "note": "[Prazosin.HCl]", "H1.0 immunofluorescence intensity": "92 (inactive)"}, {"smiles": "OCC1OC(n2cnc3c(NC4CC5CCC4C5)ncnc32)C(O)C1O", "note": "(stereo not drawn)", "H1.0 immunofluorescence intensity": "96.9 (inactive)"}, {"smiles": "CC(CCc1ccc(O)cc1)NCCc1ccc(O)c(O)c1.Cl", "note": "(stereo not drawn) [Dobutamine hydrochloride]", "H1.0 immunofluorescence intensity": "85.4 (inactive)"}, {"smiles": "Nc1c(C(=O)O)c2nc3c(C(=O)O)cccc3oc-2cc1=O", "note": "[2-amino-3-oxo-3H-phenoxazine-1,9-dicarboxylic acid]", "H1.0 immunofluorescence intensity": "110 (inactive)"}, {"smiles": "Nc1nc(Cl)nc2c1ncn2C1OC(CO)C(O)C1O", "note": "(stereo not drawn) [2-Chloroadenosine]", "H1.0 immunofluorescence intensity": "87.8 (inactive)"}, {"smiles": "OC(Cn1cncn1)(Cn1cncn1)c1ccc(F)cc1F", "note": "[Fluconazole]", "H1.0 immunofluorescence intensity": "93.8 (inactive)"}, {"smiles": "CN(CCOc1ccc(CC2SC(=O)NC2=O)cc1)c1ccccn1.O=C(O)C=CC(=O)O", "note": "(stereo not drawn) [Rosiglitazone maleate]", "H1.0 immunofluorescence intensity": "92.5 (inactive)"}, {"smiles": "CC1CCC2C(C)(CO)C(O)CCC2(C)C12CCC(CO)(CCO)O2", "note": "(stereo not drawn) [Lagochiline]", "H1.0 immunofluorescence intensity": "97 (inactive)"}, {"smiles": "O=C(Nc1ccc(Oc2ccnc3[nH]ccc23)c(F)c1)c1cccn(-c2ccc(F)cc2)c1=O", "H1.0 immunofluorescence intensity": "95.1 (inactive)"}, {"smiles": "O=C(O)c1cc(=O)c2ccc(Cl)cc2[nH]1", "note": "[7-Chlorokynurenic acid]", "H1.0 immunofluorescence intensity": "92 (inactive)"}, {"smiles": "Cn1cnc2c1c(=O)[nH]c(=O)n2C", "note": "[Theobromine]", "H1.0 immunofluorescence intensity": "96.4 (inactive)"}, {"smiles": "Cc1cnc(Nc2ccc(N3CCN(C)CC3)cc2)nc1Nc1cccc(S(=O)(=O)NC(C)(C)C)c1", "H1.0 immunofluorescence intensity": "97.9 (inactive)"}, {"smiles": "CCCOC(=O)c1c(-c2ccccc2)nc(CC)c(C(=O)SCC)c1CCC", "H1.0 immunofluorescence intensity": "93.7 (inactive)"}, {"smiles": "O=c1onc2cnc3ccccc3n12", "H1.0 immunofluorescence intensity": "103 (inactive)"}, {"smiles": "CN1C2CCC1CC(OC(c1ccccc1)c1ccccc1)C2.CS(=O)(=O)O", "note": "(stereo not drawn) [Benztropine mesylate]", "H1.0 immunofluorescence intensity": "97.6 (inactive)"}, {"smiles": "CC(O)C(=O)C1=Nc2c([nH]c(N)nc2=O)NC1", "note": "(stereo not drawn) [Sepiapterin]", "H1.0 immunofluorescence intensity": "97.4 (inactive)"}, {"smiles": "C=C(c1ccc(C(=O)O)cc1)c1cc2c(cc1C)C(C)(C)CCC2(C)C", "note": "[Bexarotene]", "H1.0 immunofluorescence intensity": "84 (inactive)"}, {"smiles": "CC(O)(P(=O)([O-])O)P(=O)([O-])O", "note": "[Etidronate]", "H1.0 immunofluorescence intensity": "102 (inactive)"}, {"smiles": "CC(C)=CCC(O)C1=CC(=O)c2c(O)ccc(O)c2C1=O", "note": "(stereo not drawn) [Shikonin]", "H1.0 immunofluorescence intensity": "119 (inactive)"}, {"smiles": "COc1ccc2c(c1)c(CC(=O)N1CCOCC1)c(C)n2C(=O)c1ccc(Cl)cc1", "note": "[Indomethacin morpholinylamide]", "H1.0 immunofluorescence intensity": "90.6 (inactive)"}, {"smiles": "CNNCc1ccc(C(=O)NC(C)C)cc1", "note": "[Procarbazine]", "H1.0 immunofluorescence intensity": "92.4 (inactive)"}, {"smiles": "CN(c1ncccc1CNc1nc(Nc2ccc3c(c2)CC(=O)N3)ncc1C(F)(F)F)S(C)(=O)=O", "H1.0 immunofluorescence intensity": "116 (inactive)"}, {"smiles": "CC12C=CC(=O)C=C1CCC1C2C(=O)CC2(C)C1CCC2(O)C(=O)CO", "note": "(stereo not drawn) [Prednisone]", "H1.0 immunofluorescence intensity": "86.2 (inactive)"}, {"smiles": "Cl.O=C(O)C1=CCCN(CCON=C(c2ccccc2)c2ccccc2)C1", "note": "[NO-711 hydrochloride]", "H1.0 immunofluorescence intensity": "94.2 (inactive)"}, {"smiles": "O=C1Nc2ccccc2C1=Cc1c(Cl)[nH]c2ccccc12", "note": "[Cdk1 Inhibitor]", "H1.0 immunofluorescence intensity": "149 (active)"}, {"smiles": "OC[C@@H](O)[C@H]1NC[C@@H](O)[C@H]1O", "note": "[1,4-Dideoxy-1,4-imino-D-mannitol hydrochloride]", "H1.0 immunofluorescence intensity": "87.9 (inactive)"}, {"smiles": "Cc1cc(C)c(NC(=O)CC(CC(=O)[O-])c2cccc3ccccc23)c(C(=O)N2CCC3(CCCC3)CC2)c1.[Na+]", "note": "(stereo not drawn)", "H1.0 immunofluorescence intensity": "101 (inactive)"}, {"smiles": "NC(=O)c1ccc(-c2nc(-c3ccc4c(c3)OCO4)c(-c3ccccn3)[nH]2)cc1", "H1.0 immunofluorescence intensity": "95.9 (inactive)"}, {"smiles": "O=c1ccc2ccc(O)c(O)c2o1", "note": "[7,8-dihydroxy-2H-chromen-2-one]", "H1.0 immunofluorescence intensity": "96.2 (inactive)"}, {"smiles": "CCN1CCN(c2cc3c(cc2F)c(=O)c(C(=O)O)cn3C2CC2)CC1", "note": "[Enrofloxacin]", "H1.0 immunofluorescence intensity": "96.4 (inactive)"}, {"smiles": "CC(C)=CCC(OC(=O)C=C(C)C)C1=CC(=O)c2c(O)ccc(O)c2C1=O", "note": "(stereo not drawn) [Shikonin beta,beta-dimethylacrylate]", "H1.0 immunofluorescence intensity": "109 (inactive)"}, {"smiles": "CCN(Cc1ccccc1)C(=O)Cn1c(=O)n(C)c2cnc(-c3ccccc3)nc21", "H1.0 immunofluorescence intensity": "156 (active)"}, {"smiles": "CN(CCOc1ccc(NS(C)(=O)=O)cc1)CCc1ccc(NS(C)(=O)=O)cc1", "note": "[Dofetilide]", "H1.0 immunofluorescence intensity": "103 (inactive)"}, {"smiles": "Cc1ccc(CN2C(=O)S/C(=C\\c3ccc(Cl)cc3)C2=O)cc1", "H1.0 immunofluorescence intensity": "98.2 (inactive)"}, {"smiles": "O=C1NC(c2cccc([N+](=O)[O-])c2)=CCN1c1ccccc1O", "H1.0 immunofluorescence intensity": "95.6 (inactive)"}, {"smiles": "Cc1cccc(Nc2ccccc2C(=O)O)c1C", "note": "[Mefenamic acid]", "H1.0 immunofluorescence intensity": "104 (inactive)"}]}]}
